Measurements taken from PubChem BioAssay.
For part of these data: Potency and affinity values are given separately. Activity calls are given as the source filed them.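 Rule for the calls, unless noted: active = fitted half-maximal concentration within the tested range, moderate curve steepness, significant signal drop, and little compound fluorescence or bead-linkage interference; inactive = the rest.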

Tests used:
[1] = target: Cell division control protein 42 homolog (Homo sapiens) (UniProt P60953); experiment: activated mutant Cdc42 GTP-binding inhibitors, dose response, biochemical, multiplex bead flow cytometry, Bodipy-FL-GTP (AID 1333;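 active = fitted half-maximal concentration within the tested dose range, moderate curve steepness, a statistically real signal drop, and little compound fluorescence or tag-binding interference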)
Cell division control protein 42 homolog (Homo sapiens), sequence (P60953 whole entry, looked up): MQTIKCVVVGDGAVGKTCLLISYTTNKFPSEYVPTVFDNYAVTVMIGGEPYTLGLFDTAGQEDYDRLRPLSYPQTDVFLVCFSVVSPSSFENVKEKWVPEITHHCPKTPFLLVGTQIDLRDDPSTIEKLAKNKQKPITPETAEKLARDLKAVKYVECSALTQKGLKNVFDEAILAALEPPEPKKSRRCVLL

[2] = target: Cell division control protein 42 homolog (Homo sapiens) (UniProt P60953); experiment: wildtype Cdc42 GTP-binding inhibitors, dose response, biochemical, multiplex bead flow cytometry, Bodipy-FL-GTP (AID 1334); details: bead-based flow cytometry, Bodipy-FL-GTP binding to GST-Cdc42; at 100 µM (top of the series) unless noted
[3] = target: GTPase HRas (Homo sapiens) (UniProt P01112); experiment: inhibitors of GTP binding to wildtype Ras, dose response, biochemical, multiplex bead flow cytometry (AID 1335;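 active = fitted half-maximal concentration within 10 nM to 100 µM, steepness 0.5 to 2, significant signal drop, low assay interference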); details: bead-based flow cytometry, Bodipy-GTP binding to GST-Ras; at 100 µM (top of the series) unless noted
GTPase HRas (Homo sapiens), sequence (P01112 whole entry, looked up): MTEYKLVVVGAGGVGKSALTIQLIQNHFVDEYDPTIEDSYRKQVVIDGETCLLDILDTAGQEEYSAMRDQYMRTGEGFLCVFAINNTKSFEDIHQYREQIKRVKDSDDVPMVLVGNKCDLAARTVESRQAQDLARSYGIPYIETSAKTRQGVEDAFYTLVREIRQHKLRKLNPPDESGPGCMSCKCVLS

[4] = system: Ras-related protein Rab-7a (dog), GTP binding; experiment: Rab7 GTP binding inhibitors, potency, dose response, biochemical, wildtype, multiplex bead flow cytometry (AID 1336; call rule not given here)
[5] = target: Ras-related C3 botulinum toxin substrate 1 (Homo sapiens) (UniProt P63000); experiment: wildtype Rac1 GTP binding inhibitors, dose response, biochemical, multiplex bead flow cytometry (AID 1340;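 active = dose curve with midpoint inside tested range, moderate steepness, plateau gap beyond fit error, low compound glow and bead-link interference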); details: GST-Rac1 beads, Bodipy-FL-GTP binding; at 100 µM (top of the series) unless noted
[6] = target: GTPase HRas (Homo sapiens) (UniProt P01112); experiment: activated Ras mutant GTP binding inhibitors, dose response, biochemical, multiplex bead flow cytometry (AID 1341;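 active = dose-response curve with midpoint inside the tested range, moderate steepness, significant amplitude and little compound fluorescence or bead-attachment interference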;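 note: GST-tagged constitutively activated Ras mutant immobilized on beads and multiplexed with other GTPases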)

SMILES	outcome [1]	fluorescence, percent of control (lower = inhibition) [2]	GTP binding, percent of control [3]	outcome [4]	GTP binding signal, raw median fluorescence (lower = inhibition) (MCF (arbitrary fluorescence units)) [5]	outcome [6]
CSc1nnc(C)c(/C=C/Nc2ccc(C)cc2)n1	inactive	74.9%	144%	inactive	155	inactive
Cc1nnc(SCC(=O)N2CCOCC2)c2ccccc12	inactive	49.3%	61.1%	inactive	192	inactive
O=C(O)c1cn(CCOc2ccc(Cl)cc2)c2ccccc12	inactive	59.9%	83.2%	inactive	36.5	inactive
NS(=O)(=O)c1ccc(CCN2C(=O)/C(=C\c3ccc(Cl)cc3)SC2=S)cc1	inactive	29%	76.5%	inactive	242	inactive
N#C/C(=C\c1ccccc1)c1nc2ncccc2[nH]1	inactive	36.8%	82.5%	inactive	276	inactive
C(=N\Nc1nn2cnnc2c2ccccc12)/c1ccco1	inactive	31.6%	64.2%	inactive	142	inactive
O=C(COC(=O)C12CC3CC(CC(C3)C1)C2)Nc1nc2c(F)c(F)c(F)cc2s1	inactive	44.1%	68.1%	inactive	0	inactive
CCOc1ccc2c(c1)c(N=NC(=N)N)c(O)n2C	inactive	32.4%	70.3%	inactive	165	inactive
Cc1ccc2cc3cc(C(=O)N4CCN(Cc5ccccc5)CC4)sc3nc2c1	inactive	87.8%	156%	inactive	188	inactive
COCCOC(=O)c1c(C)oc2ccc(OC(=O)c3ccc4c(c3)OCO4)cc12	inactive	31.7%	83.9%	inactive	262	inactive
CC1CN(C(=O)c2cccc(S(=O)(=O)Nc3cc(Cl)ccc3Cl)c2)CC(C)O1 (stereo not drawn)	inactive	26.5%	65.8%	inactive	168	inactive
COc1ccc(C2=Nn3c(nnc3-c3ccccn3)SC2)cc1OC	inactive	34%	44.4%	inactive	112	inactive
COc1ccc(CNc2nc3c(c(=O)n(Cc4ccc(Cl)cc4)c(=O)n3C)n2C)cc1	inactive	29.3%	80.3%	inactive	228	inactive
O=C(COc1ccccc1-c1ccccc1)N/N=C/c1ccncc1	inactive	33.3%	77.4%	inactive	247	inactive
CCOC(=O)N1CCC(NC(=O)c2ccc3nc4ccccc4c(=O)n3c2)CC1	inactive	97.6%	122%	inactive	152	inactive
O=C(Cc1ccc(Nc2nc(=S)[nH]c3ccccc23)cc1)NC1CCCCC1	inactive	25.9%	61.6%	inactive	153	inactive
Cc1n[nH]c(=S)c2nn(-c3cccc(Cl)c3)c(C)c12	inactive	55.8%	71.1%	inactive	217	inactive
CCOc1ccc(Cn2c3ccc(OC)cc3c3nc4ccccc4nc32)cc1	inactive	114% [at 33.3 µM]	127% [at 33.3 µM]	inactive	242	inactive
COc1ccc(CCNC(=O)C2CCCN2C(=O)NC2CCCCC2)cc1OC (stereo not drawn)	inactive	50.7%	180%	inactive	184	inactive
Cc1ccc([N+](=O)[O-])cc1-c1ccc(/C=C(\C#N)c2[nH]nc(N)c2C#N)o1	inactive	32.4%	72.8%	inactive	221	inactive
CCOC(=O)Cc1csc(NC(=O)CSc2nc(-c3ccccc3)c(C#N)c(=O)[nH]2)n1	inactive	29.4%	76.1%	inactive	218	inactive

SMILES	outcome [1]	fluorescence, percent of control (lower = inhibition) [2]	GTP binding, percent of control [3]	outcome [4]	GTP binding signal, raw median fluorescence (lower = inhibition) (MCF (arbitrary fluorescence units)) [5]	outcome [6]
O=C(Cn1cnc2cc([N+](=O)[O-])ccc2c1=O)NCCc1ccc(F)cc1	inactive	35.9%	80.9%	inactive	182	inactive
Cc1c(NS(=O)(=O)c2ccc3c(c2)Cc2ccccc2-3)c(=O)n(-c2ccccc2)n1C	inactive	30.4%	80%	inactive	238	inactive
O=C(O)c1cn(CCOc2ccccc2Cl)c2ccccc12	inactive	99.8%	110%	inactive	86	inactive
Cc1ccc(C)c(N(CC(N)=O)S(C)(=O)=O)c1	inactive	103%	135%	inactive	164	inactive
Cc1ccc(NC(=S)Nc2ccc3nc(-c4ccccn4)c(-c4ccccn4)nc3c2)cc1C	inactive	53.7%	69%	inactive	0	inactive
Cc1ccc(NS(=O)(=O)c2cc(NC(=O)c3ccc4c(c3)NC(=O)CS4)ccc2Cl)c(C)c1	inactive	36.1%	86.2%	inactive	282	inactive
Cc1ccc(NC(=O)CN2C(=O)S/C(=C\c3ccc(-c4cccc(C(=O)O)c4C)o3)C2=O)cc1C	inactive	107%	149%	inactive	265	inactive
Cc1csc(NC(=O)c2cc(=O)[nH]c3ccc(S(=O)(=O)N4CCOCC4)cc23)n1	inactive	31.8%	74.5%	inactive	190	inactive
Cc1ccc(Nc2cc(C(=O)O)c3ccccc3n2)cc1C	inactive	60.9%	84.7%	inactive	31.9	inactive
Cc1ccc(O)c(N=Cc2cc(Cc3ccccc3)cc([N+](=O)[O-])c2O)c1	inactive	30.7%	72.6%	inactive	111	inactive
C=CCc1ccc(OCc2ccc(C(=O)O)o2)c(OC)c1	inactive	58.9%	86.5%	inactive	31.4	inactive
Cc1cccc(C)c1CCNc1ncccc1C(=O)O	inactive	76.7%	245%	inactive	67.9	inactive
CC1=CC(=O)C=C(C)C1=NOS(=O)(=O)c1ccccc1	inactive	29.6%	81.2%	inactive	223	inactive
CSc1ncccc1C(=O)OCC(=O)N1CCOCC1	inactive	84.4%	160%	inactive	170	inactive
Cc1cc(NC(=O)c2cccc(C(=O)Nc3cc(C)on3)n2)no1	inactive	40%	86.3%	inactive	296	inactive
CCOc1cc(/C=N/NC(=O)CSc2cccc3cccnc23)ccc1O	inactive	35.6%	78.2%	inactive	188	inactive
CCOc1cc(/C=C(/C#N)c2nc3ccccc3[nH]2)ccc1OCc1ccc(C(=O)O)o1	inactive	56.8%	84.9%	inactive	103	inactive
COc1ccc(Nc2ccccc2C(=O)O)cc1	inactive	45.2%	92.5%	inactive	262	inactive
CCOC(=O)c1cc(C(=O)OCC)c(=O)[nH]c1N1CCCC1	inactive	31.6%	72.4%	inactive	262	inactive
CCOC(=O)Cn1nnnc1C(CC)N(Cc1ccccc1)Cc1cc2cc(C)ccc2[nH]c1=O (stereo not drawn)	inactive	83.7%	155%	inactive	182	inactive
COC(=O)c1cccnc1SCc1ccccc1	inactive	46%	61.1%	inactive	184	inactive

SMILES	outcome [1]	fluorescence, percent of control (lower = inhibition) [2]	GTP binding, percent of control [3]	outcome [4]	GTP binding signal, raw median fluorescence (lower = inhibition) (MCF (arbitrary fluorescence units)) [5]	outcome [6]
O=C(Nc1cnn(C23CC4CC(CC(C4)C2)C3)c1)c1cnn2cccnc12	inactive	41.2%	94.2%	inactive	324	inactive
Cc1ccccc1COc1c(C)cccc1C(=O)O	inactive	59.9%	209%	inactive	56.3	inactive
CC(C)(C)NC(=O)CCN(/N=C/c1ccc([N+](=O)[O-])o1)C1=NS(=O)(=O)c2ccccc21	inactive	23.6%	33.1%	inactive	86.3	inactive
COc1ccc2[nH]c3nc(SCC(=O)Nc4ccc5c(c4)OCO5)nnc3c2c1	inactive	70.4%	150%	inactive	164	inactive
O=C(O)c1ccc(CSCc2ccccc2Cl)o1	inactive	57.8%	79.8%	inactive	30.2	inactive
O=C(O)c1ccc(NS(=O)(=O)c2ccc3c(c2)C(=O)c2ccccc2C3=O)cc1	inactive	28.6%	69%	inactive	118	inactive
CC(C)[C@H](NC(=O)c1ccccc1)C(=O)OCC(=O)NCCc1ccc(F)cc1	inactive	50.5%	66.5%	inactive	209	inactive
O=c1[nH]cnc2c1C(c1ccccc1[N+](=O)[O-])c1c(nc[nH]c1=O)O2	inactive	38.6%	50%	inactive	113	inactive
Cc1ccc(Sc2c(C)nn(C(=O)C3CC3)c2C)cc1	inactive	28.8%	78.5%	inactive	236	inactive
Cc1ccc2c(c1)c1nnc(SCC(=O)N3CCCc4ccccc43)nc1n2CC(=O)O	inactive	17.6%	37.8%	inactive	96.4	inactive
CC(=O)Nc1ccc(NC(=O)CCn2nnc3ccccc32)cc1	inactive	35.7%	81.1%	inactive	251	inactive
COc1ccc2c(c1)c(C(=O)O)cn2CCOc1ccccc1C	inactive	61.2%	204%	inactive	59.4	inactive
Cc1cc2nc(/C(C#N)=C/c3ccncc3)[nH]c2cc1C	inactive	30.6%	76.7%	inactive	245	inactive
O=C(CSc1ccc2nnc(-c3ccncc3)n2n1)Nc1nccs1	inactive	30.7%	69.4%	inactive	174	inactive
Cc1ccc(CS(=O)(=O)c2ccccc2-c2nnc(-c3ccc(Cl)cc3)o2)cc1	inactive	88.2%	156%	inactive	181	inactive
C/C=C/c1ccccc1OCc1ccc(C(=O)O)o1	inactive	180%	326%	inactive	420	inactive
Cc1c2cc(O)c(=O)cc-2oc2cc(O)c(O)cc12	inactive	5290%	5530%	inactive	5510	inactive
COc1ccc(OCc2oc3ccc(OC)cc3c2C(=O)O)cc1	inactive	53.9%	82.7%	inactive	28.2	inactive
COc1cc(-c2cc(-c3ccc(O)cc3)nc(N)c2C#N)ccc1O	inactive	28%	70.9%	inactive	158	inactive
Cc1ccc(Cc2cnc(NC(=O)/C(C#N)=C/c3ccc(-c4ccc([N+](=O)[O-])cc4)o3)s2)cc1	inactive	28.5%	75.1%	inactive	223	inactive
O=[N+]([O-])c1ccccc1/C=C/C=N/n1c(-c2ccco2)n[nH]c1=S	inactive	28.1%	72.9%	inactive	221	inactive
